Sfp inh: qHTS Assay for Inhibitors of Bacillus subtilis Sfp phosphopantetheinyl transferase (PPTase) | Biochemical Sfp PPTase activity, qHTS | 3.5% of 310,000 active | AID 1490, 2009 | Potency, µM, without a hit: largest response in the series, negative = inhibition, hits mostly inhibitors | 4'-phosphopantetheinyl transferase ffp (Bacillus subtilis), Q9F4F7;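 also: the enzyme is Sfp with the accession as filed and its product quenches rhodamine fluorescence; 0% = enzyme reaction without inhibitor and -100% = no enzyme wells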
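Buffer: 50 mM Hepes-Na pH 7.6, 10 mM MgCl2, 0.01% Nonidet P-40, 0.01% BSA. Enzyme 15 nM, pre-exposed to compound 15 min; substrates then added and fluorescence change tracked over 30 min.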
L3MBTL1 block: qHTS Assay for the Inhibitors of L3MBTL1; Lethal(3)malignant brain tumor-like protein 1 (Homo sapiens), Q9Y468; AlphaScreen L3MBTL1–H3K9me1 peptide binding; Potency, µM (doses to about 57.1 µM), for inactives: at the top dose activity, negative = inhibition, actives largely listed as inhibitors; 0.66% of 230,000 active; AID 485360, 2010; also: % is scaled to controls: 0 for no effect and ±100 for the full control effect; nearly all actives have a fitted effect of over 60% in size
Target sequence (Q9Y468 whole entry, looked up): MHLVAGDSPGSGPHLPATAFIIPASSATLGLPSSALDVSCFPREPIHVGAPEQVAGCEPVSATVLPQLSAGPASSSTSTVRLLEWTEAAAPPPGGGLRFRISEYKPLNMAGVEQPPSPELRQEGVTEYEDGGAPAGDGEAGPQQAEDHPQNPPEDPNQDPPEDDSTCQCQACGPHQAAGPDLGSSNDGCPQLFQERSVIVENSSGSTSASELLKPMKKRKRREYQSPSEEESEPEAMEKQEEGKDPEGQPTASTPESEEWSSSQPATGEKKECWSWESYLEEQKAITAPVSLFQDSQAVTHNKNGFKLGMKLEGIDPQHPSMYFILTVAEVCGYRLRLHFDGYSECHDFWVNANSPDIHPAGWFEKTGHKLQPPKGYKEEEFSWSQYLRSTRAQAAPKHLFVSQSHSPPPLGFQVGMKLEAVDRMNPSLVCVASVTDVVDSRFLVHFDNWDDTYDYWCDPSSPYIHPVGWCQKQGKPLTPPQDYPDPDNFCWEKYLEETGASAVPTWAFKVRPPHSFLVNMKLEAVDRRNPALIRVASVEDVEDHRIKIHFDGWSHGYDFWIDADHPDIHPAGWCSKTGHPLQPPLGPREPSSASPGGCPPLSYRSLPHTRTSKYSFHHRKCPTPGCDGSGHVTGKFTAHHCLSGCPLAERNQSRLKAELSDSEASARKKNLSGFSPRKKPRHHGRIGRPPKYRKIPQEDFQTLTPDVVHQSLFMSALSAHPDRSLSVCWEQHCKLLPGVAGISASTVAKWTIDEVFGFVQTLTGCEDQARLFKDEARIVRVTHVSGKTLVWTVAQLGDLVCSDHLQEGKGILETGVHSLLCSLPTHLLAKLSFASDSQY
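Displacement of a biotinylated histone H3(1-15) peptide monomethylated at Lys9 (75 nM) from L3MBTL1 (50 nM) was measured by AlphaScreen after a 30 min room-temperature compound incubation; cefsulodin titration served as intraplate control.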
HP1b chromo inh: HTS for Inhibitors of HP1-beta Chromodomain Interactions with Methylated Histone Tails; Potency, µM (doses to about 114 µM), inactives show at the top dose activity change, negative = inhibition, actives largely listed as inhibitors; AlphaScreen HP1-beta / biotin-H3K9me3 peptide binding; AID 540317, 2011; 0.56% of 390,000 active; Chromobox protein homolog 1 (Homo sapiens), P83916; also: nearly all actives have a fitted effect of over 70% in size
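Compound inhibition of the preformed complex between 50 nM HP1-beta and 50 nM biotinylated H3K9me3 peptide was read by AlphaScreen. Buffer was PBS pH 7.4 with 0.01% Tween-20. Incubations ran 30 min at room temperature, with 10 ug/mL donor/acceptor beads.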
JMJD2A Tudor inh: qHTS Assay for Inhibitors of JMJD2A-Tudor Domain; Lysine-specific demethylase 4A (Homo sapiens), O75164; AlphaScreen JMJD2A-Tudor / H3K4me3 peptide binding; Potency, µM (top dose mostly 114 µM), inactives show at the highest dose activity change, negative = inhibition, actives largely listed as inhibitors; 4.4% of 390,000 active; AID 504339, 2011; also: % is scaled to controls: 0 for no effect and ±100 for the full control effect; nearly all actives have a fitted effect of over 50% in size
BAZ2B inh: qHTS Assay for Inhibitors of BAZ2B; AlphaScreen BAZ2B-H3K14Ac peptide displacement; 4.4% of 360,000 active; Potency, µM (top dose mostly 114 µM), for inactives: at the top dose activity change, negative = inhibition, usual class: inhibitors; Bromodomain adjacent to zinc finger domain protein 2B (Homo sapiens), Q9UIF8; also: % is scaled to controls: 0 for no effect and ±100 for the full control effect; nearly all actives have a fitted effect of over 60% in size
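In this displacement format the biotinylated H3(5-23) peptide acetylated at Lys14 serves as ligand at 50 nM, with BAZ2B at 50 nM in PBS pH 7.4 containing 0.01% Tween-20. Donor and acceptor beads are 10 ug/mL final.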
G9a inh: qHTS Assay for Inhibitors of Histone Lysine Methyltransferase G9a; AID 504332, 2011; Potency, µM (highest dose often 102 µM), for inactives: at the highest dose activity, negative = inhibition, usual class: inhibitors; 8.8% of 350,000 active; G9a H3K9 monomethylation, AlphaScreen, 2 h; also: % is scaled to controls: 0 for no effect and ±100 for the full control effect; nearly all actives have a fitted effect of over 75% in size
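Enzyme 20 nM + cpd, 15 min RT; add b-H3K9 pep 500 nM / SAM 20 uM; 2 h RT; anti-H3K9me1 Ab 0.5 ug/mL + SA donor / anti-rabbit acceptor beads 20 ug/mL each, 10 min; AlphaScreen read.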
Active calls of the source: *; ? = inconclusive; . = not tested or not shown; [ ] = dose if it differs, or a comment. Only some compounds are listed: those with a hit (about 12% of all), similar ones and a draw of the others. Calls follow the shape of the dose curve; as a rule, active = well fitted curve in the direction sought with a large enough effect; inconclusive = small, poorly fitted or top-dose-only effect, or another doubt; inactive = no such curve, though single readings can be large; an effect the other way counts as inactive or inconclusive. Potency is read from the fitted curve at half-maximal effect.

SMILES	Sfp inh	L3MBTL1 block	HP1b chromo inh	JMJD2A Tudor inh	BAZ2B inh	G9a inh
O=C(CSc1ccc(-c2cccnc2)nn1)c1ccc([N+](=O)[O-])cc1	-30%	.	-3%	-30%	-16%	22µM*
C=CCC[C@@H](Cc1ccc(F)cc1)C(=O)OC[C@@H](NC(=O)[C@H](CC=C)CC(=O)NCCO)C(C)(C)C	.	1%	44%	-8%	.	.
COCCn1nnnc1C(c1ccccn1)N1CCN(c2cc(Cl)ccc2C)CC1 (stereo not drawn)	3%	.	21%	?	?	?
CN1C(=O)C2(NC(=O)c3ccccc3N2C)c2ccccc21 (stereo not drawn)	11%	.	29%	-17%	4%	-6%[59 µM]
COc1ccc(C2=C(N3CCN(c4cc(Cl)ccc4C)CC3)c3ccccc3C2=O)cc1	.	.	?	6.3µM*	2.8µM*	3.5µM*
O=C(Nc1ccc(F)cc1F)c1noc2c1CCc1ccccc1-2	.	.	52%	4%	4%	-2%[59 µM]
COc1ccccc1CNC(=O)c1ccc2c(=O)n(CCCN3CCCC3=O)c(=S)[nH]c2c1	18%	.	15%	-31%	?	9%[59 µM]
Cc1cccc(C(=O)OCc2cc(=O)n3nc(C4CC4)sc3n2)c1	.	.	25%	1%	0%	-3%[59 µM]
CSCCC(NC(N)=O)C(=O)Nc1cccc(S(=O)(=O)N2CCOCC2)c1 (stereo not drawn)	15%	5%	18%	10%	-2%	-7%
Cc1ccccc1OCc1nnc(SCc2nc3ccccc3c(=O)[nH]2)n1C	6%	-6%	42%	-6%	-4%	10%
COc1cc(CNc2ccc3[nH]c(=O)[nH]c3c2)cc(Cl)c1OCC(=O)NC(C)(C)C	11µM*	-2%	?	-13%[11.4 µM]	-33%	?
CC(=O)N[C@H](CS)C(=O)O	-39%	.	.	.	.	2%[2.33 µM]
Cc1cccc(-n2nnc(-c3nc(-c4cccs4)no3)c2N)c1C	.	.	44%	22%	0%	9%[59 µM]
O=C(O)c1ccc(-c2cccc([N+](=O)[O-])c2)o1	50µM*	-12%	24%	-6%[11.4 µM]	?	-16%
CCOC(=O)CSC1=C(C#N)C(c2ccc3c(c2)OCO3)CC(=O)N1 (stereo not drawn)	-6%	.	33%	5%[11.4 µM]	0%	-20%[59 µM]
COC(=O)CC1Oc2ccc(F)cc2-n2cc(-c3ccc(C)cc3)nc21 (stereo not drawn)	.	.	-1%	-18%	-16%	-2%[59 µM]
NC(=O)C1CCN(C(=O)CSc2ccsc2[N+](=O)[O-])CC1	9%	-12%	23%	-22%	-21%	?
Cc1ccc(NC(=O)c2cnc3cc(C)ccn3c2=O)c(C)c1	.	.	30%	-3%	2%	0%[59 µM]
CCN(CC)Cc1cc(Nc2c3ccccc3nc3c4ccccc4n(C)c23)cc(CN(CC)CC)c1O	.	.	?	45µM*	.	.
O=C(NC1CC1)c1cc(=S)[nH]c2ccccc12	.	46%	0%	18µM*	.	.
C=CCn1c(-c2ccoc2)n[nH]c1=S	-27%	2%	?	5µM*	?	26%[0.501 µM]
Cn1cc(-c2nc3cnc(N4CCNCC4)nc3n(Cc3ccc(F)cc3)c2=O)c2ccccc21	20µM*	.	.	.	.	5%[0.501 µM]
Cc1noc(C)c1C(=O)N1CCC2(CC1)CCN(c1ccccn1)CC2	13%	.	.	.	.	1%[12.7 µM]
NC(=O)c1ccc(NC(=O)CSC2=Nc3ccccc3C3CC=NN23)cc1 (stereo not drawn)	6%	.	30%	-8%	6%	13µM*
O=[N+]([O-])c1ccc(SCCc2ccccn2)cc1	?	.	-17%	-33%	-21%	13µM*
SMILES	Sfp inh	L3MBTL1 block	HP1b chromo inh	JMJD2A Tudor inh	BAZ2B inh	G9a inh
COc1cc2nc(C3CCC3)nc(N3CCN(c4ccccn4)CC3)c2cc1OC	79µM*	-14%	-16%	?	50µM*	50µM*
COc1ccc(-c2nc3n(n2)C(=O)CC(c2ccco2)S3)cc1 (stereo not drawn)	?	?	-2%	32µM*	?	2.2µM*
COc1ccc(-c2nc(SCC(=O)NCc3nc4ccccc4n3C)n3[nH]c(=O)cc3n2)cc1	.	.	33%	-2%	-27%	39%[59 µM]
COc1ccc(C(=O)Nc2sc3c(c2C(=O)O)CC(C)(C)OC3)cc1	4%	9%	22%	-14%	8%	-3%[59 µM]
NC(=S)N/N=C/c1ccc(C(F)(F)F)cc1	-16%	-6%	23%	-23%	-20%	8%[59 µM]
Nc1cc(N)nc(SCC(=O)NCc2ccco2)n1	10%	.	27%	0%	?	-11%
CCn1c(O)c(N=Nc2ccc3ccccc3n2)c2ccccc21	22µM*	-17%	36%	-5%	-16%	.
O=C(O)c1ccc(-c2ccc(-c3ccccc3)cc2)o1	?	.	.	.	.	35µM*
CC(C)c1ccc(Nc2c(-c3ccccn3)nc3ccccn23)cc1	.	.	?	32µM*	22µM*	?
Cc1ccc(-n2ncc3c(Nc4cccc(C(F)(F)F)c4)ncnc32)cc1C	.	.	58%	-11%	10%	-5%[59 µM]
COc1ccccc1CNC(=O)c1ccc2c(c1)N(Cc1ccc(C)cc1)CCS2	.	.	39%	-23%	-21%	-19%[59 µM]
COc1ccc(CC(=O)NC(=S)Nc2cccc(C)c2)cc1	.	.	44%	-4%	.	.
O=C(NCC1CCCO1)c1sc(=S)n2c1[nH]c(=O)c1ccc(C(=O)N3CCCCC3)cc12 (stereo not drawn)	-9%	-8%	-24%	?	?	45µM*
COc1ccc(CC2(CO)CCN(Cc3cccnc3)CC2)cc1	8.9µM*	-23%	46%	11%[57.1 µM]	-16%	35µM*
O=c1cccc2n1Cc1cc3ccccc3nc1-2	12%	6%	22%	-9%	-27%	45µM*
NS(=O)(=O)c1ccc(-c2c(-c3ccccc3)sc3ccccc23)cc1	.	?	13%	79µM*	56µM*	-3%[0.501 µM]

Screening results from PubChem BioAssay.
